Common to all, as to assay: glycan array binding signal (z-score within array); higher = stronger binding
Common to all, as to conditions: glycan notation: IUPAC condensed, linker removed

Assay [1] concerns the target Neu5Ac(a2-6)Gal(b1-4)GlcNAc6S. A digest of the protocol: (§1)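 Negative Z-scores can be read as non-binding. The Z-score is calculated within each array and then averaged across arrays of one protein sequence at different concentrations or buffers and across linkers. Arrays, 3228 in all, were curated from the Consortium for Functional Glycomics database and kept only where the protein sequence was available.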

Assay [2] deals with Neu5Ac(b2-6)Gal(b1-4)GlcNAc. A digest of the protocol:
as §1

In another assay the target is Neu5Gc(a2-3)Gal(b1-4)Glc. A digest of the protocol: as §1

Experimental findings from the supplement of paper PMC8728848 are described below.

This excerpt belongs to a sample that is enriched for the strongest signals.

B1: DC-SIGN (Canis lupus), XP_853402 (protein)
chain: AGLCRPCPWKWELFQESCYFFSQTQNTWKESISACQNLRAQLVIINSTEEQKFLKSWNTRNNQRTWIGLSDHHNEGSWKWVDNTPLQLSFWKEGEPNNHGDEDCVELYSDGWNDNRCSTENFWICKKPSSPCPGPGLNDIFEAQKIEWHE
Consider B1, for which the “glycan array binding signal (z-score)” value in assay [1] was -0.341; in assay [2], -0.361; in the assay with Neu5Gc(a2-3)Gal(b1-4)Glc, -0.065.
